Bioassay records (PubChem)
Mdm2-MdmX inh: human Mdm2/MdmX binding inhibition; SaOS-2 split-luciferase Mdm2/MdmX complementation, luminescence; inhibition, % at 8 µM; 330,000 compounds, 3% hits; AID 485346;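 active = inhibition of at least 50% at 8 µM in the primary screen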
697 NFkB inh: lowers PMA/ionomycin-induced NF-kB signal in 697 B cells; 330,000 compounds, 0.33% hits; AID 435022; 697 B-cell NF-kB luciferase reporter, 16 h; inhibition, % at 4 µM; in the data active = inhibition above about 35%
Gli-Sufu block: blocks Gli-Sufu signaling in a luciferase reporter | Sufu-KO-LIGHT fibroblasts, Gli luciferase reporter luminescence | 340,000 compounds, 0.74% hits | inhibition, % at 5 µM;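 active = inhibition above about 55%, limit read from the data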
Shn3 3UTR inh: Schnurri-3 reporter inhibition in Clone20 osteoblasts. Clone20 osteoblast Shn3 3'UTR firefly luciferase, 24 h. inhibition, % at 12.5 µM. 360,000 compounds, 0.52% hits. AID 588674;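 active = mean inhibition of at least 75% with every replicate also reaching 75%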
Jurkat NFkB inh: lowers PMA/ionomycin-induced NF-kB signal in Jurkat cells; PMA/ionomycin-induced NF-kB luciferase reporter, luminescence; inhibition, % at 4 µM; 330,000 compounds, 0.53% hits; AID 435003; in the data active = inhibition above about 50%
Mdm2 MdmX conf: human Mdm2/MdmX binding inhibition, confirmed; shares compounds with Mdm2-MdmX inh; luminescent assay; AID 489028; 10,000 compounds, 55% hits; inhibition, % at 8 µM; in the data active = inhibition above about 40%
FLuc counter: full-length luciferase inhibition in Mdm2/MdmX counter-screen. shares compounds with Mdm2-MdmX inh. inhibition, % at 8 µM. 6,200 compounds, 77% hits. SaOS-2 full-length luciferase counterscreen, luminescence;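 active = mean inhibition at 8 µM reaching about 37%, which flags the compound as non-specific, limit read from the data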;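 also: p53-null SaOS-2 cells with luciferase driven by a doxycycline-inducible promoter; compound on cells about two nights before reading with doxycycline added after day one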
Hits are given with their value; n = inactive; x = no result given. Most compounds without a hit are left out; they make up all but 3.8% or so of the library.

SMILES | Mdm2-MdmX inh | 697 NFkB inh | Gli-Sufu block | Shn3 3UTR inh | Jurkat NFkB inh | Mdm2 MdmX conf | FLuc counter
Nc1nc(SCc2ccc(Cl)cc2Cl)nc2nc3c(cc12)CCCC3 | 57 | n | n | n | n | n | x
COc1ccc(/C(C)=N/OCC(=O)N=Nc2c(O)[nH]c3ccc(Br)cc23)cc1 | 52.6 | n | n | n | n | n | x
COc1ccc(-c2nc3ccc(C)cn3c2NCc2ccccc2)cc1SC1CCCCC1 | 53 | n | n | 98 | n | n | x
O=C(Nc1cccnc1)Nc1cc(Cl)cc(Cl)c1 | 50 | n | n | n | n | n | x
CCN(CC)c1ccc(N2C(=NC(=O)C3CC3)SC3CS(=O)(=O)CC32)cc1 (stereo not given) | n | n | n | n | n | x | x
CC(Oc1cccc(F)c1)c1ccnc2nc(/N=C/N(C)C)nn12 (stereo not given) | n | n | n | n | n | x | x
COC(=O)/C(C#N)=C1/C=Cc2ccccc2N1 | n | n | n | n | n | x | x
COc1ccc(OC)c(-c2nnc3n2N=C(c2ccc(OC(F)F)c(OCC4CC4)c2)CS3)c1 | 57 | n | n | n | n | 55 | 46
CC(C)Cc1ccc(-c2cc3nc(NCCOc4ccccc4)ccn3n2)cc1 | x | x | x | n | x | x | x
CCCSc1nsc(NC(=O)C(c2ccccc2)c2ccccc2)n1 | n | n | n | n | n | x | x
CCOC(=O)CCCCCC(=O)Nc1ccc2c(c1)C(=O)N([C@@H](C)CO)C[C@@H](C)[C@H](CN(C)S(=O)(=O)c1cccs1)OCCCC[C@H](C)O2 | x | x | x | n | x | x | x
O=C(NCc1ccc2c(c1)OCO2)C(=O)NCC1OCCCN1S(=O)(=O)c1ccccc1 (stereo not given) | x | x | x | n | x | x | x
C=CCN1N=C(c2ccc(NC(=O)c3ccccc3)cc2)CSC1=O | 66.0 | n | n | n | n | n | x
O=C(COc1ccc(C(=O)Nc2ccc(Cl)cc2)cc1)NCc1ccccc1 | 61.7 | n | n | n | n | n | x
N#Cc1nc(NCC(F)F)nc(Nc2cc(F)cc(F)c2)n1 | 64.3 | n | n | n | n | 58.5 | n
CCN1C(=O)C(O)(CC(=O)/C=C/C=C/c2ccccc2)c2ccccc21 (stereo not given) | n | n | n | n | n | x | x
CCCOc1ccc(C(=O)N/N=C/c2c[nH]c3ccc(Br)cc23)cc1 | n | n | n | n | n | x | x
COc1cccc(/C=C2\SC(=S)N(CCC(=O)N3CCCCC3)C2=O)c1 | 86 | n | n | n | n | 53 | 71
CCC(C(=O)OCC(=O)NC(=O)c1ccccc1OC)c1ccccc1 (stereo not given) | n | n | n | n | n | x | x
CCOc1cc(N2CCOCC2)c(OCC)cc1NC(=O)c1cnccn1 | n | n | n | n | n | x | x
CC(C)Cn1c(N2CCN(CC(=O)Nc3ccc(Cl)cc3)CC2)nc2ccccc21 | n | n | n | n | n | x | x
O=C(NCc1nc2ccccc2[nH]1)C1=C[C@H](C2CCCCC2)C[C@H](OCc2ccc(CO)cc2)O1 | 68 | n | n | n | n | 44 | 67
Clc1ccc2nc(COc3ccccc3)[nH]c2c1 | n | n | n | n | n | x | x
CC1CCN(C(=O)c2ccc(NC3=C(Cl)C(=O)N(Cc4ccccc4)C3=O)cc2)CC1 | 58 | n | n | n | n | n | x
Cc1ccc(-n2nc3cc(C)c(NC(=S)NC(=O)/C=C/c4ccco4)cc3n2)cc1 | n | n | n | n | n | x | x
SMILES | Mdm2-MdmX inh | 697 NFkB inh | Gli-Sufu block | Shn3 3UTR inh | Jurkat NFkB inh | Mdm2 MdmX conf | FLuc counter
O=C1N=C(N2CCCC2)S/C1=C\C=C\c1ccccc1 | 59 | n | n | n | n | 64 | 152
Cc1ccc(S(=O)(=O)c2nnn3c2nc(NC2CCN(Cc4ccccc4)CC2)c2ccccc23)cc1C | 63.7 | n | n | n | n | n | 51.5
CN1/C(=C/c2cccc[n+]2CCO)Sc2ccccc21 | n | n | n | n | n | x | x
O=C(COC(=O)CNC(=O)c1ccccc1Cl)NC1CC1 | n | n | n | n | n | x | x
CC(C)N1C/C(=C/c2ccsc2)C(=O)/C(=C/c2ccsc2)C1 | 92 | n | n | n | n | n | x
Cc1ccc(OCCCCNC2CCCC(C)C2C)c(C)c1 (stereo not given) | 56 | n | n | n | n | n | x
CCc1ccc(OCC(O)CN2CCC(CN3C(=O)c4cccc5cccc(c45)C3=O)CC2)cc1 (stereo not given) | 77 | n | n | n | n | n | 61
CCN(C(=O)COC(=O)c1cccs1)c1c(N)n(Cc2ccccc2)c(=O)[nH]c1=O | n | n | n | n | n | x | x
Cc1ccc(S(=O)(=O)N[C@@H](Cc2ccccc2)C(=O)CCl)cc1 | 79.9 | n | n | n | n | n | 62.8
Cc1cccc(NC(=O)c2nc[nH]c2C(=O)Nc2ccccc2[N+](=O)[O-])c1 | 51.4 | n | n | n | n | n | x
Cc1ccc(-c2nnc(SCC(=O)NCC3CCCO3)nc2-c2ccc(C)cc2)cc1 (stereo not given) | n | n | n | n | n | x | x
CCCCCCC(=O)NNC(=O)c1c(O)c2ccccc2n(CC)c1=O | n | n | n | n | n | x | x
CC(C)(C)OC(=O)NCCc1nnc(SCc2ccccc2Cl)o1 | n | n | n | n | n | x | x
Oc1ccccc1C=NCC(O)c1ccccc1 (stereo not given) | n | n | n | n | n | x | x
Cc1cc(C)nc(SCC(=O)c2ccc(O)c(O)c2)n1 | n | n | n | n | n | x | x
C[C@H]1CN([C@@H](C)CO)C(=O)Cc2cc(NC(=O)CCC(F)(F)F)ccc2O[C@H]1CN(C)Cc1ccc(-c2ccccc2)cc1 | 55 | n | n | n | n | n | x
Cc1ccc(S(=O)(=O)n2cc(CO)c3ccccc32)cc1 | x | x | n | n | x | x | x
CCCCNC(=O)c1ccc(Cn2c(=S)[nH]c3c([nH]c4ccc(OC)cc43)c2=O)cc1 | 88.8 | n | n | n | n | n | x
CCOC(=O)N1CCC(NC(=O)c2cc3cc4cc(OC)ccc4nc3o2)CC1 | n | n | n | n | n | x | x
COc1ccc(OC)c2sc(N(CCCN(C)C)C(=O)CCS(=O)(=O)c3ccccc3)nc12 | 82.0 | n | n | n | n | 77.2 | n
CC1CCc2c(sc3ncn(CC(=O)N=Nc4c(O)[nH]c5ccccc45)c(=O)c23)C1 (stereo not given) | 53.4 | n | n | n | n | n | x
Cc1c(C(=O)NC(=S)Nc2ccc(NC(=O)c3cccs3)cc2)oc2ccccc12 | 62 | n | n | n | n | n | x
Oc1ccccc1Nc1nc(NCc2ccco2)c2ccccc2n1 | n | n | n | n | n | x | x
CCCn1c(CN2CCN(C(=O)c3ccco3)CC2)nc2cc(S(=O)(=O)N(C)C)ccc21 | n | n | n | n | n | x | x
CN(Cc1ccco1)c1ncnc2ccc(-c3ccc4c(ccn4C)c3)cc12 | 51 | n | n | n | n | 53 | 66
CSCc1ccc(C(=O)NCC(c2cccs2)N2CCOCC2)cc1 (stereo not given) | n | n | n | n | n | x | x
